According to PubChem BioAssay (NCI):
This is part of a sample that, as a whole, favours compounds with a hit. Of some 83,000 tested, about 20% had one in any assay.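 For each line, cells grew in 96-well plates with the test compound present at a single concentration for 48 hours.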 Calls of active or inactive are those of the source. How the source made its calls: active means growth percent below 10; inactive means the rest.

Tests used:
Assay in all cases: NCI-60 one-dose screen, 48 h (100 = growth as untreated, 0 = no growth, -100 = all killed)
SK-MEL-2 melanoma = settings: 10 µM unless noted
EKVX NSCLC = settings: 10 µM unless noted
SN12C renal = settings: 10 µM unless noted
UO-31 renal = settings: 10 µM unless noted
TK-10 renal = settings: 10 µM unless noted
ACHN renal = settings: 10 µM unless noted
CAKI-1 renal = settings: 10 µM
A498 renal = settings: 10 µM unless noted
CCRF-CEM leukemia = settings: 10 µM unless noted
MOLT-4 leukemia = settings: 10 µM unless noted
SR leukemia = settings: 10 µM unless noted
RPMI-8226 leukemia = settings: 10 µM unless noted
OVCAR-8 ovarian = settings: 10 µM unless noted
OVCAR-5 ovarian = settings: 10 µM unless noted
OVCAR-4 ovarian = settings: 10 µM unless noted
SK-OV-3 ovarian = settings: 10 µM unless noted
OVCAR-3 ovarian = settings: 10 µM unless noted
HS 578T breast = settings: 10 µM unless noted
NCI/ADR-RES ovarian = settings: 10 µM unless noted
IGROV1 ovarian = settings: 10 µM unless noted

Measured: growth

N/C(=N\c1nc2c(Cl)cccc2s1)C(Cl)(Cl)Cl
inactive: SK-MEL-2 melanoma 105% | EKVX NSCLC 52.6% | SN12C renal 91.9% | UO-31 renal 61% | TK-10 renal 83.5% | ACHN renal 19.6% | CAKI-1 renal 43.9% | A498 renal 29.9% | CCRF-CEM leukemia 97.3% | MOLT-4 leukemia 92.1% | SR leukemia 94.2% | RPMI-8226 leukemia 53.3% | OVCAR-8 ovarian 87.6% | OVCAR-5 ovarian 95.5% | OVCAR-4 ovarian 76% | SK-OV-3 ovarian 91.3% | OVCAR-3 ovarian 57.9% | HS 578T breast 80.2% | NCI/ADR-RES ovarian 89%

CCCCCc1ccc(S(=O)(=O)N(C(C)=O)c2cccc(-c3csc(N(CCN4CCN(C)CC4)C(C)=O)n3)c2)cc1
inactive: SK-MEL-2 melanoma 92.8% | EKVX NSCLC 61.8% | SN12C renal 62.6% | TK-10 renal 99.2% | CAKI-1 renal 20.5% | A498 renal 71.1% | OVCAR-8 ovarian 60.7% | OVCAR-5 ovarian 92.2% | OVCAR-4 ovarian 47.1% | SK-OV-3 ovarian 100% | IGROV1 ovarian 46.8% | HS 578T breast 72.8% | NCI/ADR-RES ovarian 48.3%
active: UO-31 renal -69.2% | ACHN renal -10.5% | CCRF-CEM leukemia 4.61% | MOLT-4 leukemia -9.16% | SR leukemia -17.7% | RPMI-8226 leukemia -27.8%

O=C(O)c1ccc(-n2cc(CNc3ccc(F)cc3)c(-c3ccc(C(F)(F)F)cc3)n2)cc1
inactive: SK-MEL-2 melanoma 110% | EKVX NSCLC 74.4% | SN12C renal 94.4% | UO-31 renal 67.2% | TK-10 renal 110% | ACHN renal 76.6% | CAKI-1 renal 76.2% | A498 renal 90.3% | CCRF-CEM leukemia 81.9% | MOLT-4 leukemia 81% | SR leukemia 109% | RPMI-8226 leukemia 86.5% | OVCAR-8 ovarian 71.8% | OVCAR-5 ovarian 106% | OVCAR-4 ovarian 86.8% | SK-OV-3 ovarian 95.2% | OVCAR-3 ovarian 84.1% | HS 578T breast 88.8% | NCI/ADR-RES ovarian 87%

Cc1ccc(-c2csc(N/N=C/c3nc4ccccc4n3C3CC3)n2)cc1
active: ACHN renal 1.34% | CCRF-CEM leukemia -20.9%
inactive: SK-MEL-2 melanoma 74.7% | EKVX NSCLC 97.5% | SN12C renal 82.8% | UO-31 renal 16.1% | TK-10 renal 141% | CAKI-1 renal 77.9% | A498 renal 78.3% | MOLT-4 leukemia 37.3% | SR leukemia 25.1% | RPMI-8226 leukemia 84.8% | OVCAR-8 ovarian 18.9% | OVCAR-5 ovarian 105% | OVCAR-4 ovarian 93.1% | SK-OV-3 ovarian 120% | IGROV1 ovarian 57.8% | HS 578T breast 88.5% | NCI/ADR-RES ovarian 72.9%

CN1CCN(c2ccc(NC(=O)Nc3ccc4c(ccn4-c4cccc(C(N)=O)n4)c3)cc2C(F)(F)F)CC1
inactive: SK-MEL-2 melanoma 21.1% | EKVX NSCLC 78.4% | SN12C renal 84.1% | UO-31 renal 75.6% | TK-10 renal 97.4% | ACHN renal 71.8% | CAKI-1 renal 87.1% | A498 renal 85.3% | SR leukemia 14.6% | OVCAR-8 ovarian 77.6% | OVCAR-5 ovarian 85.3% | OVCAR-4 ovarian 84.9% | IGROV1 ovarian 80.1% | OVCAR-3 ovarian 102% | HS 578T breast 22.1% | NCI/ADR-RES ovarian 94.5%
active: CCRF-CEM leukemia 8.43% | MOLT-4 leukemia 3.75% | RPMI-8226 leukemia -17.5%

COc1ccc(-c2nn(-c3ccccc3)cc2/C=C/C(=O)c2ccc(NC(=O)CCCCCCC(=O)NO)cc2)cc1
inactive: SK-MEL-2 melanoma 109% | EKVX NSCLC 97.2% | SN12C renal 92.7% | UO-31 renal 93.7% | TK-10 renal 107% | ACHN renal 111% | CAKI-1 renal 81.9% | A498 renal 68.4% | CCRF-CEM leukemia 92.5% | MOLT-4 leukemia 70.3% | SR leukemia 110% | RPMI-8226 leukemia 115% | OVCAR-8 ovarian 99.7% | OVCAR-5 ovarian 108% | OVCAR-4 ovarian 97.5% | SK-OV-3 ovarian 91.7% | IGROV1 ovarian 96.2% | HS 578T breast 87.2% | NCI/ADR-RES ovarian 97.8%

O=C(/C=C1\C=CN(CCCCF)c2ccccc21)n1ccc2ccccc21
inactive: SK-MEL-2 melanoma 103% | EKVX NSCLC 90.7% | SN12C renal 94.6% | UO-31 renal 74.2% | TK-10 renal 117% | ACHN renal 97.6% | CAKI-1 renal 87.5% | A498 renal 135% | CCRF-CEM leukemia 96.4% | MOLT-4 leukemia 105% | SR leukemia 107% | RPMI-8226 leukemia 102% | OVCAR-8 ovarian 106% | OVCAR-5 ovarian 99.2% | OVCAR-4 ovarian 85.4% | SK-OV-3 ovarian 95.9% | IGROV1 ovarian 74.9% | HS 578T breast 119% | NCI/ADR-RES ovarian 108%

C#CCOc1ccc(/C=N/Nc2nc(-c3cc(Cl)ccc3Cl)cs2)cc1
inactive: SK-MEL-2 melanoma 113% | EKVX NSCLC 73.6% | SN12C renal 88.7% | UO-31 renal 68.5% | TK-10 renal 148% | ACHN renal 97.8% | CAKI-1 renal 77.1% | A498 renal 83.6% | CCRF-CEM leukemia 94.7% | MOLT-4 leukemia 86.3% | SR leukemia 87.8% | RPMI-8226 leukemia 76.8% | OVCAR-8 ovarian 93.5% | OVCAR-5 ovarian 99.5% | OVCAR-4 ovarian 52.8% | SK-OV-3 ovarian 97.9% | IGROV1 ovarian 64.4% | HS 578T breast 98.3% | NCI/ADR-RES ovarian 95%

O=c1c2ccccc2nc(COc2ccccc2)n1/N=C/C=C/c1ccccc1
inactive: SK-MEL-2 melanoma 94.5% | EKVX NSCLC 86.2% | SN12C renal 87.6% | UO-31 renal 89.8% | TK-10 renal 106% | ACHN renal 96.8% | CAKI-1 renal 103% | A498 renal 98.6% | CCRF-CEM leukemia 84.3% | MOLT-4 leukemia 97.1% | SR leukemia 85.7% | RPMI-8226 leukemia 87.5% | OVCAR-8 ovarian 100% | OVCAR-5 ovarian 98.8% | OVCAR-4 ovarian 90% | OVCAR-3 ovarian 103% | HS 578T breast 94.4% | NCI/ADR-RES ovarian 91.8%

COc1cc2cc(Oc3ccc(NC(=O)Nc4cccc(C(F)(F)F)c4)cc3)c(C)nc2cc1OCCN(C)C
inactive: SK-MEL-2 melanoma 111% | EKVX NSCLC 92.9% | SN12C renal 92.3% | UO-31 renal 89.8% | TK-10 renal 110% | ACHN renal 97.3% | CAKI-1 renal 89.9% | A498 renal 106% | CCRF-CEM leukemia 71.4% | MOLT-4 leukemia 80.5% | SR leukemia 26.1% | RPMI-8226 leukemia 92.3% | OVCAR-5 ovarian 108% | OVCAR-4 ovarian 92.9% | SK-OV-3 ovarian 107% | IGROV1 ovarian 102% | OVCAR-3 ovarian 122% | HS 578T breast 112% | NCI/ADR-RES ovarian 93.9%

O=C(NCCNc1cc(-c2cn(-c3ccccc3)nc2-c2cccc(O)c2)ccn1)Nc1ccc(Cl)c(C(F)(F)F)c1
inactive: SK-MEL-2 melanoma 104% | EKVX NSCLC 56.7% | SN12C renal 65.6% | UO-31 renal 42.1% | TK-10 renal 98.1% | ACHN renal 44.2% | CAKI-1 renal 46% | A498 renal 72.5% | CCRF-CEM leukemia 54.1% | MOLT-4 leukemia 47.1% | SR leukemia 65.5% | RPMI-8226 leukemia 17.5% | OVCAR-5 ovarian 59.9% | OVCAR-4 ovarian 73.5% | SK-OV-3 ovarian 94.6% | IGROV1 ovarian 69% | HS 578T breast 41.6% | NCI/ADR-RES ovarian 49.8%

Cc1nn(-c2ccc(Cl)cc2)c(C)c1N=Nc1ccc2oc(=O)ccc2c1
inactive: SK-MEL-2 melanoma 110% | EKVX NSCLC 85.6% | SN12C renal 56.4% | UO-31 renal 64.8% | TK-10 renal 89.6% | ACHN renal 79.4% | CAKI-1 renal 73.7% | A498 renal 85.6% | CCRF-CEM leukemia 82% | MOLT-4 leukemia 89.3% | SR leukemia 67.1% | RPMI-8226 leukemia 72.3% | OVCAR-5 ovarian 104% | OVCAR-4 ovarian 34.4% | SK-OV-3 ovarian 114% | IGROV1 ovarian 80.9% | OVCAR-3 ovarian 104% | HS 578T breast 75.9% | NCI/ADR-RES ovarian 69.5%

CN1C(=O)N(C)C2Nn3c(s/c(=C\c4ccccn4)c3=O)=NC21 (stereo not given)
inactive: SK-MEL-2 melanoma 102% | EKVX NSCLC 99.7% | SN12C renal 104% | UO-31 renal 88.1% | TK-10 renal 111% | ACHN renal 100% | CAKI-1 renal 97.1% | A498 renal 105% | CCRF-CEM leukemia 102% | MOLT-4 leukemia 110% | SR leukemia 109% | RPMI-8226 leukemia 105% | OVCAR-8 ovarian 101% | OVCAR-5 ovarian 104% | SK-OV-3 ovarian 114% | IGROV1 ovarian 98.3% | OVCAR-3 ovarian 106% | HS 578T breast 113% | NCI/ADR-RES ovarian 103%
